Source: PubChem BioAssay
Rows were chosen to be rich in hits. Some 2.3% of all compounds tested hit in one or more screens of this group.
POLH inh = qHTS for Inhibitors of Polymerase Eta. DNA polymerase eta (Homo sapiens), Q9Y253. Potency, µM (highest dose often 114 µM), without a hit: at the top dose activity change, negative = inhibition, actives largely listed as inhibitors. AID 588591, 2011. actives 1.2% (n = 390,000). recombinant Pol eta, fluorescent DNA replication assay; note: % is set by controls: 0 for no effect and ±100 for the full control effect
Target sequence (Q9Y253 whole entry, looked up): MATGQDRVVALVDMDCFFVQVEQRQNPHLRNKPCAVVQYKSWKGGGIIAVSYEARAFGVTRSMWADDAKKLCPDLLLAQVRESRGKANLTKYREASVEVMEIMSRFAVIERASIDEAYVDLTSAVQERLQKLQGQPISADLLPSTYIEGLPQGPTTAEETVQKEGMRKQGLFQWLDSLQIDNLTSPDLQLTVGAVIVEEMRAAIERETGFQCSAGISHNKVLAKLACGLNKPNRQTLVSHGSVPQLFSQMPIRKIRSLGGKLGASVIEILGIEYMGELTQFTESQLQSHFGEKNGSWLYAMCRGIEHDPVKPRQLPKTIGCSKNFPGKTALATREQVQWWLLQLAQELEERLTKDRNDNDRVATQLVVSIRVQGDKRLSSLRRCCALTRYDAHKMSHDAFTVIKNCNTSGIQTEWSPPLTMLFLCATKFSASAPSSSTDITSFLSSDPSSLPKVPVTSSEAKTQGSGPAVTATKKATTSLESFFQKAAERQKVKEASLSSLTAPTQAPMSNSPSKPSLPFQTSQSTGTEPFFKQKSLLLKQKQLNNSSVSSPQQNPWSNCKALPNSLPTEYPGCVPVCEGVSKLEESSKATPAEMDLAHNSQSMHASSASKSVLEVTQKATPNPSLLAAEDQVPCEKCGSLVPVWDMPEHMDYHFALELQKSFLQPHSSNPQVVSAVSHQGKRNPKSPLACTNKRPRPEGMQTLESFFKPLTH
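Pol eta at 10 nM preincubated with compounds 15 min at room temperature; reaction started with fluorescent substrate (50 nM final) and read kinetically at 0 and 10 min.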
POLI inh = qHTS for Inhibitors of Polymerase Iota; DNA polymerase iota (Homo sapiens), Q9UNA4; Potency, µM (doses to about 115 µM), for the others: at the top dose activity, negative = inhibition, hits mostly inhibitors; Pol iota fluorescent replication assay, 10 min; actives 1% (n = 390,000)
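Pol iota at 10 nM preincubated 15 min with compounds at room temperature; reaction started with fluorescent substrate, 50 nM final. Fluorescence read kinetically at 0 and 10 min; buffer-only wells as negative control.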
POLK inh = qHTS for Inhibitors of Polymerase Kappa; DNA polymerase kappa (Homo sapiens), Q9UBT6; purified Pol kappa, fluorescent DNA synthesis assay, 10 min; Potency, µM (series often up to 107 µM), without a hit: at the top dose activity, negative = inhibition, most hits filed as inhibitors; actives 0.53% (n = 400,000); note: % is set by controls: 0 for no effect and ±100 for the full control effect
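50 nM final substrate added after 15 min RT preincubation of 10 nM Pol kappa with compound; fluorescence read at 0 and 10 min.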
WRN inhibitor = qHTS for Inhibitors of WRN Helicase; Bifunctional 3'-5' exonuclease/ATP-dependent helicase WRN (Homo sapiens), Q14191; WRN helicase unwinding, fluorescent forked duplex, kinetic; Potency, µM (highest dose often 114 µM), inactives show at the top dose activity change, negative = inhibition, hits mostly inhibitors; actives 0.46% (n = 360,000); note: % is set by controls: 0 for no effect and ±100 for the full control effect; nearly all actives have a fitted effect of over 55% in size
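WRN at 20 nM final preincubated with compound 15 min at room temperature; reaction started with 100 nM fluorophore/quencher forked duplex oligonucleotide and 2 mM ATP final. Unwinding followed kinetically by red fluorescence (ex 525, em 598 nm).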
Pol beta inh = qHTS Assay for Inhibitors of DNA Polymerase Beta | actives 1.3% (n = 340,000) | AID 485314, 2010 | Potency, µM (top dose mostly 114 µM), for the others: top-dose activity change, negative = inhibition, most hits filed as inhibitors | Pol beta primer extension/strand displacement, fluorescence kinetic | P06746; note: % is set by controls: 0 for no effect and ±100 for the full control effect
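10 nM enzyme + cpd, 15 min RT; start with substrate 50 nM final; read 0 min and after 10 min RT. Corrected, normalized data; 4-parameter Hill curve fit.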
* = called active by the depositor; ? = inconclusive; . = no result shown; [ ] = another dose, or the depositor's remark. Calls come from the whole dose curve; as a rule, active = well fitted curve in the direction sought with a large enough effect; inconclusive = small, poorly fitted or top-dose-only effect, or another doubt; inactive = no such curve, though single readings can be large; an effect the other way counts as inactive or inconclusive. Potency is the fitted concentration of half-maximal effect.

SMILES | POLH inh | POLI inh | POLK inh | WRN inhibitor | Pol beta inh
C[N+]1(CC(=O)c2ccc(Br)cc2)CCOCC1 | . | 23% | 7% | . | .
O=C(NN=C1CCN(Cc2ccccc2)CC1)c1cc2ccccc2cc1O | ? | 79µM* | ? | 1%[11.6 µM] | -108%
Cc1c(N2C(=O)/C(=C/C3CC=CCC3)SC2=S)c(=O)n(-c2ccccc2)n1C (stereo unspecified) | -2% | 18µM* | -16% | ? | -29%
CCOC(=O)c1cnn2c(N)c(C#N)nnc12 | ? | 89µM* | -8% | -13% | 4%
CC(=O)c1ccc(-c2cccc(C3C4C=CCCC4(C)C(=O)N3Cc3ccccc3)c2)cc1 (stereo unspecified) | . | -6% | 0% | . | .
CCc1ccc(NC(=O)c2cnn(-c3c(C)cccc3C)c2C2CCNCC2)cc1 | -4% | 18% | 2% | . | 1%
COC(=O)c1ccccc1NC(=O)/C=C/c1ccco1 | 18µM* | ? | 0% | -22% | -26%
COC1(NC(=O)c2ccccc2)C(C)=CC(=O)C=C1C | -20% | 67% | -1% | 0% | 29%
Cc1cc(C)c(S(=O)(=O)/N=C2\C=C(NS(=O)(=O)c3ccccc3)C(=O)c3ccccc32)c(C)c1 | -24% | ? | 1% | -9% | 27%
O=C(c1cc2ccccc2cc1O)N1CCN(c2ccc([N+](=O)[O-])cc2)CC1 | -10% | 89µM* | -27% | 7%[11.6 µM] | .
CCCNC(=O)N1N=C(c2ccc(N)cc2)c2cc3c(cc2C1C)OCO3 (stereo unspecified) | . | . | 8%[60.1 µM] | . | .
NC(=O)N/N=C/c1ccc(N2CCOCC2)s1 | -13% | -6% | -7% | -4% | 5%
Cc1ccc(-c2csc(NC(=O)CSc3nc4ccccc4[nH]3)n2)cc1 | -15% | -11% | -16% | -13% | 5%
CC(=O)NC(=S)Nc1ccc(NC(=S)NC(=O)/C=C/c2ccco2)cc1 | ? | 32µM* | -31% | 3%[11.6 µM] | ?
CC1=C([N+](=O)[O-])C(c2ccc(Cl)cc2)NC(=O)N1C (stereo unspecified) | -4% | 30% | 0% | 71µM* | 6%
O=C(CCc1nc2sc3c(c2c(=O)[nH]1)CCCC3)Nc1ccccc1Cl | ? | 45µM* | ? | ? | .
O=C1N=c2ccc([N+](=O)[O-])cc2=C1c1sc(=O)[nH]c1O | -19% | 15% | 89µM* | ? | 1%
Cc1ccc(-c2cc(C(=O)N3CCOCC3)c3ccccc3n2)o1 | -14% | 79µM* | -22% | 4% | .
CCCNC(=O)c1ccc2snnc2c1 | -11% | -5% | -10% | 1% | 4%
CC1(C)Cc2c(sc(NC(=O)COc3cccc4ccccc34)c2C#N)C(C)(C)N1 | ? | ? | -15% | -29% | 22µM*
